Measured values from PubChem BioAssay AID488840 (Broad Institute, 2010).
Screen size: about 1,400 compounds; about 45 (3%) were called active.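 The calls were made as follows: active = half-maximal dose of signal decrease from fit no higher than ten times the top valid tested dose; inconclusive = fit invalid, or curve flat with 30 to 70% inhibition; inactive = the rest.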 A selection follows. Entries with a potency or affinity are not part of this list.

target: Lysine-specific demethylase 4A (Homo sapiens) (UniProt O75164); assay: inhibition of JMJD2A H3K9me3 demethylation – biochemical, DELFIA europium, cherry-picked samples, selectivity assay for GASC-1 inhibitor project, dose response (AID 488840); conditions: GST-JMJD2A(1-420) H3K9me3 demethylation; series mostly up to 6 µM;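 also: europium signal reports the dimethyl H3K9 product detected by antibody so inhibitors lower it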
Sequence (O75164 whole entry, looked up): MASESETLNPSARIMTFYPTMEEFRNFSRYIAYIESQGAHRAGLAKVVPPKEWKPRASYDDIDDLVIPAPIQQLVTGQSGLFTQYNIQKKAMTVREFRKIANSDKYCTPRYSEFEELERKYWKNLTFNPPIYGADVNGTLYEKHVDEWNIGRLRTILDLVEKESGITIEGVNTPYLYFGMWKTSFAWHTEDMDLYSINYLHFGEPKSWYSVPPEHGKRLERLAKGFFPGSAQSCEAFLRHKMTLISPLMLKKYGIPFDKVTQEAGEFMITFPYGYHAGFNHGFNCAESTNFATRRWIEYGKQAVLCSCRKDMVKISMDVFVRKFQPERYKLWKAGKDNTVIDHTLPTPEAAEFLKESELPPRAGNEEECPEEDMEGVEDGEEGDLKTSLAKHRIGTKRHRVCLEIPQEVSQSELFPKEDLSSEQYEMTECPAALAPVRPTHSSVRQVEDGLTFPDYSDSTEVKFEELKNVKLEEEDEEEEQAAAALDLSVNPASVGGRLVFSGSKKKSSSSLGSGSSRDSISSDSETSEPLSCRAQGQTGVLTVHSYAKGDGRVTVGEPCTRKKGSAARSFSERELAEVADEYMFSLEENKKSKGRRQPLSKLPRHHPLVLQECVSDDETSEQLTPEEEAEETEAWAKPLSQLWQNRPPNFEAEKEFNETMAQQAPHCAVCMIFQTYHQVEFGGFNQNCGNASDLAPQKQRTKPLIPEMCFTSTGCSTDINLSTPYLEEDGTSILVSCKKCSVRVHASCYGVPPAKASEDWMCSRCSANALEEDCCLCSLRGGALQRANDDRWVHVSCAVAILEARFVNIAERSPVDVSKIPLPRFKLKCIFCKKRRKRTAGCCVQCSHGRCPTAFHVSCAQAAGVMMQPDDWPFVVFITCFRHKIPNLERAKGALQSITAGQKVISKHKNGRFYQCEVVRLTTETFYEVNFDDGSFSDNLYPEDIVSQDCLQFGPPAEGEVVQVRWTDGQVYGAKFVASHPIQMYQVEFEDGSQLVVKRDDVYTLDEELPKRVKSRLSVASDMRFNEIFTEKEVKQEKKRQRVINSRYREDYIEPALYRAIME

outcome, inactive:
COc1cc2c(cc1OC)C(COc1ccc(F)cc1)NCC2 (centres undefined)
CC(C)CN(C(=O)c1ccc(N2CCCC2=O)cc1)c1c(N)n(Cc2ccccc2)c(=O)[nH]c1=O
OC(COc1ccc2ccccc2c1Br)Cn1cnc(-c2ccccc2)c1 (centres undefined)
COc1ccc2cc3cc(C(=O)N4CCN(C5CCCCC5)CC4)oc3nc2c1
C[C@@H]1CN([C@H](C)CO)C(=O)c2cccc(NS(=O)(=O)c3ccccc3)c2O[C@H]1CN(C)C
COC(=O)c1cc(C#N)c(OC)nc1C
CSc1ccc(-c2nc(CSCC(=O)N3CCOCC3)c(C)o2)cc1
O=C(N/N=C/c1cc([N+](=O)[O-])cc([N+](=O)[O-])c1O)/C(=C\c1cccs1)NC(=O)c1ccccc1
Cc1ccc(/C=N\NC(=O)c2cc([N+](=O)[O-])cc([N+](=O)[O-])c2)o1
COc1cc(C#N)c(N=C(SCC#N)N2CCOCC2)cc1OC
Cc1ccc(NC(=O)C(=O)NCCN2CCN(C(=O)C(c3ccccc3)c3ccccc3)CC2)cc1
COc1ccc(CCN2C(=O)CC(NNC(=O)c3ccccc3Br)C2=O)cc1 (centres undefined)
CNC(=O)/C(C#N)=C/c1c(N(Cc2ccccc2)Cc2ccccc2)nc2ccccn2c1=O
O=C(CSc1nnc(CNC(=O)c2ccccc2F)o1)NCCc1ccccc1
COc1ccc(NC(=O)C2OC3OC(C)(C)OC3C3OC(C)(C)OC23)cc1 (centres undefined)
C=CCOc1ccc(C(=O)NC2CCCCC2)cc1
Cc1cc(=O)[nH]c(CN2CCOCC2)n1
COc1ccc(N2CCN(C(=O)c3nn(C)c4c3CS(=O)(=O)c3ccccc3-4)CC2)cc1
O=c1cc(NC2CCCCCC2)[nH]c(=O)[nH]1
CCCc1nn2c(=O)cc(CSCC(=O)Nc3ccccc3)nc2s1
Cc1nnsc1C(=O)NNS(=O)(=O)c1ccccc1
CCC(=O)N1CCc2cc(S(=O)(=O)CCC(=O)Nc3cccc(F)c3)ccc21
C#CCOCCOCCOCCNc1nc(N2CCOCC2)nc(N2CCN(C(=O)[C@H](Cc3cc4ccccc4[nH]3)n3cc([C@@H](N)CC(C)C)nn3)CC2)n1
COc1ccc(NC(=S)N2CCC(C(=O)N3CCCCCC3)CC2)cc1
CC(=O)Nc1ccc(NC(=O)C2CCN(C(=O)c3cccs3)CC2)cc1
CCC(CC)NC(=O)CSc1nnc(-c2ccc(OC)cc2)n1C(C)C
Cc1ccc(CNC(=O)CCC2CCCN(Cc3ccc4cccc(F)c4n3)C2)o1 (centres undefined)
COc1ccc(/C=N/Nc2cc(=O)n(C)c(=O)n2C)cc1OC
CC1=NN(C(=O)Cc2ccccc2)C(O)(c2cccnc2)C1 (centres undefined)
C#CCOCCOCCOCCNc1nc(N2CCN(C(=O)[C@H](CCCCN)n3cc(CN)nn3)CC2)nc(N2CCN(C(=O)[C@H](CCC(=O)O)n3cc([C@@H](N)CCSC)nn3)CC2)n1
CCN(CC)C(=O)[C@H]1CC(CC(=O)NC/C=C(\C)CCC=C(C)C)C(=O)N2CCc3c([nH]c4ccccc34)[C@]12C (some centres undefined)
Cc1ccc(/C(N)=N/OC(=O)CCC2CCCCC2)cc1
O=c1cc(N2CCc3ccccc32)[nH]c(=O)n1-c1ccccc1
CCc1ncc(C)[nH]1
Cc1noc(C)c1COc1ccc(C(=O)NCC2CCCO2)cc1 (centres undefined)
O=c1cc(-c2ccc(O)c(O)c2)oc2c(C3O[C@H](CO)[C@@H](O)[C@H](O)[C@H]3O)c(O)cc(O)c12 (some centres undefined)
CCC(C)NC(=S)N1CCN(C)CC1 (centres undefined)
COc1cccc(NC(=O)N2CCN(c3cccc(C)c3)C(C)C2)c1 (centres undefined)
COC(=O)[C@]1(Cc2ccccc2)N[C@H](CN(C)C(=O)Nc2ccccc2)[C@@H]2C(=O)N(C)C(=O)[C@@H]21
O=C(NCc1nnc(SCC(=O)N2CCCC2)o1)c1ccccc1F
O=[N+]([O-])c1ccccc1N/N=C\c1ccccc1Cl
CCC(=O)Nc1ccccc1Nc1cc(C#N)c(C#N)cc1[N+](=O)[O-]
Cc1ccc(Nc2nnc(SCC(=O)N(C)C3CCS(=O)(=O)C3)s2)cc1 (centres undefined)
CCO[C@@H]1OC(C(=O)NC2CC2)=C[C@H](c2c[nH]c3ccccc23)[C@H]1CCCO
O=C(NCCCn1ccnc1)c1cc2c(ccc3ccccc32)o1
Cc1occc1-c1nnc(SCC(=O)c2cc3ccccc3oc2=O)o1
COc1ccccc1NC(=O)COC(=O)/C=C/c1cccs1
COc1ccccc1NC(=O)c1cccs1
Cc1ccc(C(=O)NCCCCNC(=O)c2ccc(C)o2)o1
COC(=O)C1=C(C)OC(N)=C(C#N)C1c1cc2cccc(C)c2nc1Cl (centres undefined)
CC(C)=CC(=O)O[C@@H]1Cc2c(ccc3ccc(=O)oc23)OC1(C)C
c1ccc2c(c1)ccc1nnc(-c3ccc4c(c3)OCO4)n12
CS(=O)(=O)N(CC(=O)N1CCCCCC1)c1ccccc1
C[C@H](CO)N1C[C@H](C)[C@@H](CN(C)Cc2ccncc2)Oc2c(NC(=O)Cc3ccccc3)cccc2C1=O
O=C(Nc1cccnc1)c1ccc2c(c1)C(=O)N(Cc1cccnc1)C2=O
CCOC(=O)CSc1nc2sc(C)c(C)c2c(=O)[nH]1
Cn1c(=O)c(-c2ccccc2)nn2c3ccccc3nc12
Cc1ccc(Nc2c(-c3ccccn3)nc3cc(C)ccn23)cc1
c1ccc(-c2nc(-c3ccco3)cs2)nc1
Clc1ccccc1Cn1nnc2c(NCCN3CCOCC3)ncnc21
Cc1ccc(NC(=O)c2cccc3c2C(=O)N(C2CCCCC2)C3)c(C)c1
Cc1ccc(S(=O)(=O)Nc2ccc3c(c2)C(=O)N([C@H](C)CO)C[C@H](C)[C@@H](CN(C)Cc2ccc(-c4ccccc4)cc2)O3)cc1
Cc1nn(C)c(N)c1C(O)(c1nccn1C)C(F)(F)F (centres undefined)
O=C(NCC(c1ccco1)N1CCCCC1)c1ccc(OCc2ccccc2)cc1 (centres undefined)
CCOC(=O)Cc1csc(NC(=O)COc2cccc(C)c2)n1
Cc1ccccc1-n1nc(C)c2cc(C(=O)N3CCN(S(=O)(=O)c4ccc(F)cc4)CC3)sc21
Cc1cccc(-c2noc(CCC(=O)NC3CCCC3)n2)c1
COc1ccc(CN2CCCCC2C)c(C)c1C (centres undefined)
CC(C)CCN(C(=O)C1=COCCO1)c1c(N)n(Cc2ccccc2)c(=O)[nH]c1=O
Cn1c(=O)[nH]c(=O)c2c1nc(NCCCO)n2Cc1ccc(F)cc1
COC(=O)COc1ccc(Oc2cc(C)nc(SC)n2)nn1
Cc1ccc2c(c1)N(CC(=O)NCC1CCCO1)C(=O)C(C(C)C)O2 (centres undefined)
C=CCn1c(N)c(-c2nc3ccccc3n2C)sc1=S
COc1ccc(C(=O)N2CCCC(c3nc(-c4ccc(OC)c(OC)c4)no3)C2)c(OC)c1 (centres undefined)
O=C(NCCCN1CCOCC1)c1cccc(S(=O)(=O)N2CCc3ccccc3C2)c1
O=C(Nc1cc(S(=O)(=O)N2CCOCC2)ccc1N1CCCC1)c1ccc(F)cc1
O=C(COC(=O)c1cccc(S(=O)(=O)NCc2ccccc2)c1)Nc1ccccc1OC(F)F
c1coc(CSCc2cn3cccnc3n2)c1
COC(=O)[C@]1(C)N[C@H](CN(C)C(=O)Nc2ccc(F)cc2)[C@@H]2C(=O)N(C)C(=O)[C@@H]21
Cc1cccc(NC(=O)C2CCCN(S(=O)(=O)c3c(C)nn(C)c3C)C2)n1 (centres undefined)
CN(C(=O)c1ccc(Cl)c([N+](=O)[O-])c1)C1(C)CCS(=O)(=O)C1 (centres undefined)
O=C1NC(=S)N/C1=C/c1cc2c(cc1[N+](=O)[O-])OCO2
N#CC1(NC(=O)Cn2ncc(Cl)c(Cl)c2=O)CCCCC1
CCOC(=O)C1=C(C)N(C)C(C)=C(C(=O)OCC)C1c1cccnc1
COc1cccc(CNC(=O)c2cc3c(cc2Cl)N2CCCCCC2=NS3(=O)=O)c1
C#CCOCCOCCOCCNc1nc(N2CCN(C(=O)CCCCCCCCCCNC(=O)[C@H]([C@@H](C)CC)n3cc(CCCCN=C(N)N)nn3)CC2)nc(N2CCN(C(=O)CCCCCCCCCCNC(=O)[C@H](CCCCN)n3cc(C)nn3)CC2)n1
C#CCOCCOCCOCCNc1nc(N2CCN(C(=O)CCCCCCCCCCNC(=O)[C@H](CCCCN)n3cc(CCO)nn3)CC2)nc(N2CCN(C(=O)CCCCCCCCCCNC(=O)[C@H](CCCCN)n3cc(C[C@@H](C)CC)nn3)CC2)n1
O=C1C=C(NCc2ccc3c(c2)OCO3)CC(c2ccccc2)C1 (centres undefined)
Cc1cc(C(F)(F)F)nn1C(=O)c1cccnc1Cl
O=C(NCCCNCCCNC(=O)c1ccc(/C=N/O)nc1)c1ccc(/C=N/O)nc1
COC(=O)CSC1=C(C#N)C(c2ccsc2)CC(=O)N1 (centres undefined)
COc1ccc(N2C(=O)CSC23CCCCC3)cc1
Cc1cccnc1Nc1nc(-c2ccc(O)cc2)cs1
COc1ccc(/C=C(/C(=O)NCc2ccccc2)c2ccccc2)cc1
Cc1cccc(NC(=S)N2CCN(Cc3ccc4c(c3)OCO4)CC2)c1C
CC1(C)[N+]([O-])=C2C(=[N+]([O-])C1(C)C)c1ccccc1/C2=N\O
O=C1NCCN1CCNS(=O)(=O)c1ccccc1[N+](=O)[O-]
Cc1ccc(NC(=O)COC(=O)c2ccco2)cc1S(=O)(=O)N1CCOCC1
Cc1ccc(/C=N/NC(=O)c2ccc(C(=O)N/N=C/c3ccc(C)s3)o2)s1
